Compound activity as filed in PubChem.
FMDV inh = blocks foot and mouth disease virus; FMDV antiviral cell-based qHTS; AID 1159524; Potency, µM (series often up to 57.9 µM), inactives show at the top dose activity change, negative = inhibition, hits mostly inhibitors; 410,000 compounds, 1.2% hits; calls by dose curve; tested in HEK293T cells; further: read-out not given here; potency means the concentration at half of the fitted maximal effect; on the % scale 0 is the no-effect control and ±100 the full control effect; nearly all actives have a fitted effect of over 45% in size
Marburg entry inh = inhibitors of Marburg virus binding or cell entry; Marburg virus pseudotyped entry inhibition, cell reporter; Potency, µM (series often up to 37.8 µM), for inactives: at the top dose activity change, negative = inhibition, actives largely listed as inhibitors; 300,000 compounds, 1.8% hits; calls by dose curve; tested in HEK293 cells; further: potency means the concentration at half of the fitted maximal effect; on the % scale 0 is the no-effect control and ±100 the full control effect
HCMV inh = blocks human cytomegalovirus replication | HFF cells, HCMV-luciferase reporter, 72 h; hits give low values | activity change, negative = inhibition, % at 57.5 µM | 410,000 compounds, 4.5% hits | AID 1259415; in the data active means activity change below about -60%; inconclusive means no clear call, values can overlap the other calls; inactive means above about -39%; further: on the % scale 0 is the no-effect control and ±100 the full control effect
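Luciferase read-out from HCMV-luciferase-infected HFFs (MOI 1 PFU/cell) 72 h post infection at 37C; compounds added after 16 h cell attachment; activity normalized between buffer-only basal and Salinomycin (10uM) inhibitor controls.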
Lassa entry inh = blocks Lassa virus binding to or entry into cells | 300,000 compounds, 1.2% hits | Potency, µM (top dose mostly 37.9 µM), without a hit: at the top dose activity change, negative = inhibition, usual class: inhibitors | Lassa virus pseudotype entry inhibition, cell reporter; calls by dose curve; tested in HEK293 cells; further: potency means the concentration at half of the fitted maximal effect; on the % scale 0 is the no-effect control and ±100 the full control effect; nearly all actives have a fitted effect of over 50% in size
HCV inh = blocks hepatitis C virus; Huh7.5.1 HCVcc-Cre infection, luciferase reporter, 44 h; Potency, µM (series often up to 41.8 µM), for the others: top-dose activity change, negative = inhibition, hits mostly inhibitors; 340,000 compounds, 3.4% hits; AID 651820; further: potency means the concentration at half of the fitted maximal effect; on the % scale 0 is the no-effect control and ±100 the full control effect
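Cells seeded at 1,000/well and cultured 4 h, then compounds added followed by HCVcc-Cre virus (~0.5 moi). After 44 h further culture, luciferase substrate was added, plates held 15 min at room temperature, and luminescence read for 15 sec.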
HCV inh confirm = confirmation of hepatitis C virus inhibitors; shares compounds with HCV inh; AID 720575; 640 compounds, 78% hits; HCVcc-Cre infectious virus cell assay, luciferase, inhibition; Potency, µM (highest dose often 41.8 µM), for inactives: at the highest dose activity, negative = inhibition, usual class: inhibitors; further: potency means the concentration at half of the fitted maximal effect; nearly all actives have a fitted effect of over 80% in size
HCV cytotox = host cell cytotoxicity counter-screen for HCV inhibitors; shares compounds with HCV inh; HCV host cell line cytotoxicity counterscreen; Potency, µM (doses to about 41.8 µM), for inactives: at the highest dose activity change, negative = cytotoxicity, actives largely listed as inhibitors; 640 compounds, 22% hits; AID 720576;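 further: potency means the concentration at half of the fitted maximal effect; 44 h compound exposure; on the % scale 0 is the no-effect control and ±100 the full control effect; nearly all actives have a fitted effect of over 55% in size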
* hit, by the source's call; ? = inconclusive; . = not tested or not shown; ! = not confirmed by another sample; [ ] = another dose, or the depositor's remark. In the library only some 7.9% were active in any assay of this set; here they are far more common. Unless noted, the call rests on the fitted dose curve; in most records, active means well fitted curve in the direction sought with a large enough effect; inconclusive means small, poorly fitted or top-dose-only effect, or another doubt; inactive means no such curve, though single readings can be large; an effect the other way counts as inactive or inconclusive.

SMILES	FMDV inh	Marburg entry inh	HCMV inh	Lassa entry inh	HCV inh	HCV inh confirm	HCV cytotox
S=C(c1ccc(-c2ccc(Cl)c(Cl)c2)o1)N1CCOCC1	.	-22%	.	?	?	14µM*	-18%
COC(=O)c1sc(NC(=O)/C=C/c2ccccc2Cl)nc1C	14%	?	4	10%[46.1 µM]	5.6µM*	?	1%
Cc1ccc(NS(=O)(=O)c2ccccc2)c(NS(=O)(=O)c2ccccc2)c1	-3%	-19%[46.1 µM]	-2	-6%[46.1 µM]	14%	.	.
COc1ccc(NC(=O)c2ccccc2OCc2c(C)noc2C)cc1OC	-14%	-5%	34	5%	?	?	15%
CC1=CC[C@@H](COc2ccccc2)O[C@@]2(C1)C(=O)N(Cc1ccc(Br)cc1)c1ccccc12	.	25%[14.2 µM]	.	.	.	.	.
COc1cc(CNc2ccc3[nH]c(=O)[nH]c3c2)ccc1OCc1ccccc1F	-15%	?	?	-10%[46.1 µM]	?	.	.
CC(=O)N1CCC[C@@]2(CCN(c3ccncc3)C2)C1	-12%	.	.	.	.	.	.
O=[N+]([O-])c1cc2c(cc1[N+](=O)[O-])OCCOCCOCCOCCO2	-18%	-11%	90	-42%	6.3µM*	?	-15%
CCn1cc(/C=C/c2cc[n+](C)cc2)c2ccccc21	-22%	.	-97*	.	2.5µM*	1.8µM*	4µM*
O=C(Nc1ncc(Cc2ccc(C(F)(F)F)cc2)s1)c1ccc(-c2cccc([N+](=O)[O-])c2)o1	?	?	?	-26%	2.5µM*	13µM*	?
CCN(CC)CCCN1C(=O)C(O)=C(C(=O)c2ccc(C)o2)[C@@H]1c1ccc(C)o1	.	8%	.	.	.	.	.
COc1ccccc1NC(=O)c1ccc(NC(=O)c2cc3c(s2)CCC3)cc1	?	?	-24	-25%	8.9µM*	8.9µM*	17%
O=C(CCCC1=NS(=O)(=O)c2ccccc2N1)N1CCN(c2ccc([N+](=O)[O-])cc2)CC1	1%	0%[46.1 µM]	-18	-6%[46.1 µM]	-17%	.	.
Cc1cc(=O)oc2c3c(cc(OCC(=O)Nc4cccnc4)c12)OC(C)(C)CC3	-21%	.	2	.	?	.	.
Cc1cc(C[n+]2ccccc2)c2nsnc2c1	.	10%	?	0%	?	3.5µM*	13µM*
CNc1nc(N/N=C/c2cc3c(cc2[N+](=O)[O-])OCO3)nc(Nc2ccccc2)n1	?	16µM*	-99*	?	1µM*	14µM*	31µM*
CC(=O)Nc1ccc(Nc2cc(C(C)C)nc3c(-c4ccccc4)c(C)nn23)cc1	?	.	?	.	2.5µM*	14µM*	-17%
Cc1cc2n(n1)CCC(=O)N2Cc1ccc(C(=O)Nc2ccc(Br)c(C)c2)cc1	-19%	.	-5	0%[46.1 µM]	.	.	.
O=C(NC1CC2CCCC(C1)N2C(=S)Nc1ccccc1)C1CC1 (stereo unspecified)	5%	3%[46.1 µM]	-31	-2%[46.1 µM]	1%	.	.
CCOC(=O)c1c(CN2CCN(CCO)CC2)n(C)c2cc(Br)c(OC)cc12	-1%	8.2µM*!	-18	?	2.8µM*	10µM*	19%
COc1ccc(-n2nc(C(=O)NCC(=O)Nc3cc(OC)ccc3OC)c3ccccc3c2=O)cc1	?	?	-15	.	?	.	.
COc1ccc(-c2cn[nH]c2-c2ccc(O)cc2O)cc1OC	-29%	-12%[46.1 µM]	34	-18%[46.1 µM]	-23%	.	.
N=c1c(C(=O)NCc2ccc3c(c2)OCO3)cc2c(=O)n3ccccc3nc2n1Cc1cccnc1	23%	-23%	-13	3%	6.3µM*	14µM*	0%
CC(C)N(C(=O)Nc1ccc2nsnc2c1)C(C)C	0%	.	-101*	.	4.5µM*	-16%	35%
Cc1nc(-c2ccc(S(=O)(=O)N3CCN(c4cccc(Cl)c4)CC3)cc2)co1	-14%	.	-11	-17%[46.1 µM]	.	.	.
SMILES	FMDV inh	Marburg entry inh	HCMV inh	Lassa entry inh	HCV inh	HCV inh confirm	HCV cytotox
CN(C)C(=O)c1ccc(Nc2cc3c(cn2)cc(-c2cccnc2)n3Cc2ccccc2)cc1	.	.	-13	.	.	.	.
Cc1ccc(N(Cc2cccs2)C(=O)c2ccccc2[N+](=O)[O-])cc1	-17%	-2%[46.1 µM]	?	3%[46.1 µM]	.	.	.
COc1ccc(-c2ccc(SCC(=O)NCc3ccc4c(c3)OCO4)nn2)cc1OC	-26%	?	30	?	2.8µM*	-25%	-9%
CCCc1cc2c(=O)c(-c3ccc4c(c3)OCCO4)c(C)oc2cc1OS(C)(=O)=O	?	-27%	?	-21%	2.2µM*	11µM*	-33%
CN(C)CCCNC(=O)c1ccc(-c2cc(O)c3ncccc3c2)cc1	6%	.	-39	.	.	.	.
CC(NC(=O)c1cc2c(=O)n3ccccc3nc2n(CC2CCCO2)c1=N)c1ccccc1 (stereo unspecified)	10%	-26%[46.1 µM]	-22	.	2.2µM*	11µM*	28%
COC(=O)C1=C(C)NC(=O)NC1c1ccc(-c2ccccc2Cl)o1 (stereo unspecified)	?	-9%[46.1 µM]	-22	-13%	?	22µM*	2%
NC(=S)c1cn(C2OC(CO)C(O)C2O)c2ncnc(N)c12 (stereo unspecified)	?	.	-99*	.	0.28µM*	0.44µM*	0.44µM*
O=C(CCc1nnc2n(Cc3ccc(Cl)cc3)c(=O)c3ccccc3n12)N1CCN(c2ccccn2)CC1	?	-10%[46.1 µM]	.	-1%[46.1 µM]	3.5µM*	4µM*	48%
CCN1CCN(c2ccc(NC(=O)c3cccc(OCc4ccccc4)c3)cc2)CC1	-5%	?	-15	-1%	4.5µM*	8.9µM*	7%
COC(=O)CC=C[C@@H](C)[C@H](OC)c1cc(OC)ccc1Br	.	3%[14.2 µM]	.	.	.	.	.
CCN1c2ccccc2N(C)C1(C)c1ccccc1 (stereo unspecified)	?	?	.	?	-27%	.	.
Cc1nn(-c2ccccc2)c2c1C(c1ccc([N+](=O)[O-])cc1)N1C(=N2)C(=O)Nc2ccccc21 (stereo unspecified)	?	?	30	?	?	.	.
CC(=O)N1CCCN(Cc2cn(-c3cccc(C)c3)nc2-c2cccc(F)c2)CC1	25%	.	7	.	?	.	.
COc1ccc(NS(=O)(=O)c2ccc3nc(COc4ccc5ccccc5c4)[nH]c3c2)cc1	?	?	?	?	7.9µM*	20µM*	-91%
Fc1ccccc1Nc1nc(-c2ccncc2)nc2ccccc12	?	?	35	?	2.2µM*	8.9µM*	30%
Cc1cc(C)c(S(=O)(=O)Nc2ccc(-c3cn4ccccc4n3)cc2)c(C)c1	0%	?	?	-2%	?	22µM*	-14%
CCCCNCc1cc(Br)c(OCC(=O)N2CCOCC2)c(OC)c1	20%	-17%	35	19%	27%	.	.
